PubChem BioAssay (NCI)
The panel holds about 79,000 compounds, 15% with a hit somewhere; the sample as a whole holds those more often. Activity calls are given as the source filed them. Rule as the data show it: active = growth inhibition above about 70%; inactive = the rest.

Assays:
[1] = NCI Yeast Anticancer Drug Screen. Data for the rad52 strain (AID 147);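 also: 0% = growth of vehicle-treated control cultures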; settings: S. cerevisiae rad52 mutant growth inhibition, stronger effect = higher value
Procedure, shortened: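 Read-out: growth inhibition versus vehicle-treated controls. Cells were a DNA repair-deficient yeast strain treated with compounds.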

[2] = NCI Yeast Anticancer Drug Screen. Data for the wt1 strain (AID 149);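 also: 0% = growth of vehicle-treated wt1 cultures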; settings: S. cerevisiae wt1 strain (SPY 50644) growth inhibition, stronger effect = higher value
Procedure, shortened: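 Yeast wt1 strain exposed to compounds; growth inhibition measured relative to vehicle-treated controls.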

[3] = NCI Yeast Anticancer Drug Screen. Data for the mgt1 strain (AID 153); settings: S. cerevisiae mgt1 mutant growth inhibition, stronger effect = higher value
Procedure, shortened: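 mgt1 yeast grown with test compound; read-out is growth inhibition versus vehicle-treated cultures.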

[4] = NCI Yeast Anticancer Drug Screen. Data for the rad50 strain (AID 155);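 also: 0% = growth of vehicle-only cultures of the same strain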; settings: S. cerevisiae rad50 strain growth inhibition, stronger effect = higher value
Procedure, shortened: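 Yeast carrying a defined DNA repair defect were exposed to test compounds, and growth was compared with vehicle-treated controls to give percent inhibition.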

[5] = NCI Yeast Anticancer Drug Screen. Data for the mec2-1 strain (AID 157); settings: S. cerevisiae mec2-1 strain, stronger effect = higher value
Procedure, shortened: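 Yeast mec2-1 mutant treated with compound. Readout: growth inhibition vs vehicle controls.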

[6] = NCI Yeast Anticancer Drug Screen. Data for the rad14 strain (AID 159);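 also: 0% = growth of vehicle-treated control cultures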; settings: S. cerevisiae rad14 strain growth inhibition, stronger effect = higher value
Procedure, shortened: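 Yeast cells carrying a defined DNA-repair defect were exposed to compounds, and growth inhibition was calculated relative to vehicle-treated control cultures.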

[7] = NCI Yeast Anticancer Drug Screen. Data for the sgs1 mgt1 strain (AID 161);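 also: 0% = growth of cultures given vehicle only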; settings: S. cerevisiae sgs1 mgt1 strain, stronger effect = higher value
Procedure, shortened: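 Read-out: growth inhibition vs vehicle controls. Cells: mutant yeast strain deficient in DNA damage repair.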

[8] = NCI Yeast Anticancer Drug Screen. Data for the CLN2oe strain (AID 163);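 also: 0% = growth of vehicle-only control cultures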; settings: S. cerevisiae CLN2oe strain, stronger effect = higher value
Procedure, shortened: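 Read-out: yeast growth inhibition, expressed relative to vehicle-only controls. The strain bears an engineered cell-cycle alteration.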

[9] = NCI Yeast Anticancer Drug Screen. Data for the cln2 rad14 strain (AID 165);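 also: 0% = growth equal to vehicle treated cultures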; settings: S. cerevisiae cln2 rad14 strain, stronger effect = higher value
Procedure, shortened: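 cln2 rad14 yeast strain; compound exposure; growth inhibition read vs vehicle controls.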

[10] = NCI Yeast Anticancer Drug Screen. Data for the bub3 strain (AID 167); settings: S. cerevisiae bub3 mutant strain, stronger effect = higher value
Procedure, shortened: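 Compounds were applied to a genetically altered yeast strain carrying a cell-cycle control defect. Growth inhibition was scored against vehicle-treated controls.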

[11] = NCI Yeast Anticancer Drug Screen. Data for the wt2 strain (AID 169);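 also: 0% = growth of vehicle-treated yeast cultures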; settings: S. cerevisiae wt2 strain growth inhibition, stronger effect = higher value
Procedure, shortened: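 Read-out: growth inhibition versus vehicle-treated control cultures after compound exposure of the yeast strain.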

[12] = NCI Yeast Anticancer Drug Screen. Data for the mlh1 strain (AID 171);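 also: 0% = growth of vehicle-treated control cultures of the same strain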; settings: S. cerevisiae mlh1 strain growth inhibition, stronger effect = higher value
Procedure, shortened: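 Read-out: growth inhibition versus vehicle controls. Strain: engineered yeast with a defined DNA repair or cell cycle defect, compound-treated.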

[13] = NCI Yeast Anticancer Drug Screen. Data for the sgs1 strain (AID 173);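 also: 0% = growth of vehicle-only control cultures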; settings: S. cerevisiae sgs1 mutant, stronger effect = higher value
Procedure, shortened: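 Read-out: yeast growth inhibition relative to vehicle controls, following compound exposure of a strain with a defined DNA repair/cell cycle alteration.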

[14] = NCI Yeast Anticancer Drug Screen. Data for the mlh1 rad18 strain (AID 175); settings: S. cerevisiae mlh1 rad18 strain growth inhibition, stronger effect = higher value
Procedure, shortened: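 Yeast w/ defined DNA-repair lesions; compound exposure; growth vs vehicle controls → % inhibition.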

[15] = NCI Yeast Anticancer Drug Screen. Data for the rad18 strain (AID 177); settings: S. cerevisiae rad18 mutant growth inhibition, stronger effect = higher value
Procedure, shortened: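 Readout: growth inhibition vs vehicle controls. Cells: genetically altered yeast strain, DNA repair defect.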

[16] = at 5.0 µM (retest, dose inferred, filed as 0.5)
[17] = at 50.0 µM (retest, dose inferred, filed as 5.0)

Measured: growth inhibition

CCCCCCCCCCCCCCCCCCOCC(O)COP(=O)(O)OCC1OC(n2cc(F)c(=O)[nH]c2=O)CC1O (stereo not drawn)
active: [1]; at 33.0 µM 97% | [1]; at 100.0 µM 97% | [2]; at 100.0 µM 93% | [3]; at 33.0 µM 98% | [3]; at 100.0 µM 98% | [4]; [16] 91% | [4]; at 33.0 µM 96% | [4]; [17] 99% | [4]; at 50.0 µM 87.6% | [4]; at 100.0 µM 98% | [5]; at 11.0 µM 74% | [5]; at 33.0 µM 90% | [5]; [17] 99% | [5]; at 50.0 µM 88.5% | [5]; at 100.0 µM 96% | [6]; at 100.0 µM 95% | [7]; [17] 98% | [7]; at 50.0 µM 88.3% | [8]; at 33.0 µM 96% | [8]; at 100.0 µM 99% | [9]; [17] 96% | [9]; at 50.0 µM 89.8% | [10]; at 33.0 µM 74% | [10]; [17] 91% | [10]; at 50.0 µM 82.3% | [10]; at 100.0 µM 94% | [11]; at 33.0 µM 88% | [11]; at 100.0 µM 94% | [12]; at 33.0 µM 96% | [12]; at 100.0 µM 97% | [13]; at 11.0 µM 81% | [13]; at 33.0 µM 95% | [13]; at 100.0 µM 97% | [14]; [17] 99% | [14]; at 50.0 µM 91.2% | [15]; at 33.0 µM 97% | [15]; at 100.0 µM 98%
inactive: [1]; at 1.2 µM 15% | [1]; at 3.7 µM 16% | [1]; at 11.0 µM 61% | [2]; at 1.2 µM 17% | [2]; at 3.7 µM 4% | [2]; at 11.0 µM -7% | [2]; at 33.0 µM 16% | [3]; at 1.2 µM 30% | [3]; at 3.7 µM 25% | [3]; at 11.0 µM 64% | [4]; at 1.2 µM 18% | [4]; at 3.7 µM -10% | [4]; at 11.0 µM 54% | [5]; at 1.2 µM 4% | [5]; at 3.7 µM 12% | [5]; [16] 51% | [6]; at 1.2 µM 27% | [6]; at 3.7 µM 9% | [6]; at 11.0 µM -5% | [6]; at 33.0 µM 63% | [7]; [16] -34% | [8]; at 1.2 µM 30% | [8]; at 3.7 µM 28% | [8]; at 11.0 µM 60% | [9]; [16] 1% | [10]; at 1.2 µM 14% | [10]; at 3.7 µM 28% | [10]; [16] -12% | [10]; at 11.0 µM 1% | [11]; at 1.2 µM -57% | [11]; at 3.7 µM -83% | [11]; at 11.0 µM 58% | [12]; at 1.2 µM 32% | [12]; at 3.7 µM 19% | [12]; at 11.0 µM 54% | [13]; at 1.2 µM 26% | [13]; at 3.7 µM 19% | [14]; [16] 24% | [15]; at 1.2 µM 27% | [15]; at 3.7 µM -2% | [15]; at 11.0 µM 52%
